Screening results: PubChem, Johns Hopkins Ion Channel Center
KCNQ2 inh = rat KCNQ2 potassium channel inhibitors, primary screen, cell-based, CHO-K1, FluxOR thallium flux, B-score; Potassium voltage-gated channel subfamily KQT member 2 (Rattus norvegicus), O88943; 20 min; stronger effect = lower value; B-score at 10 µM; 310,000 compounds, 1.1% hits; AID 2156, 2009;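 active = fluorescence ratio B-score at most minus 3 library SDs, with starting brightness B-score within 2 library SDs, cut at about -5.5 in these data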
KCNQ2 enhance = potentiators of rat KCNQ2 potassium channel; CHO-K1 KCNQ2, FluxOR thallium flux fluorescence; stronger effect = higher value; B-score at 10 µM; 310,000 compounds, 0.54% hits; AID 2239, 2010;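 active = fluorescence ratio B-score at least 3 SD of library B-scores, with initial fluorescence B-score within 3 of them, cut at about 5.3 in these data; same plate scores as AID 2156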;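 note: B-score of peak minus minimum over baseline fluorescence ratio after K+ and Tl+ stimulus; positive B-score means potentiation of KCNQ2 with more thallium influx and brighter signal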
Kir21 confirm = mouse Kir2.1 channel blockers, retest, confirmation, cell-based, FluxOR thallium flux, duplicate | shares compounds with KCNQ2 enhance | Kir2.1-expressing cells, FluxOR thallium flux fluorescence; stronger effect = lower value | Tl flux remaining, % of negative control (stronger effect = lower value), % at 10 µM | 2,300 compounds, 41% hits;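 active = Primary-screen hit whose thallium flux fell at least 3 control SD below untreated wells in both duplicates, with normal baseline fluorescence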
Target sequence (P35561 whole entry, looked up): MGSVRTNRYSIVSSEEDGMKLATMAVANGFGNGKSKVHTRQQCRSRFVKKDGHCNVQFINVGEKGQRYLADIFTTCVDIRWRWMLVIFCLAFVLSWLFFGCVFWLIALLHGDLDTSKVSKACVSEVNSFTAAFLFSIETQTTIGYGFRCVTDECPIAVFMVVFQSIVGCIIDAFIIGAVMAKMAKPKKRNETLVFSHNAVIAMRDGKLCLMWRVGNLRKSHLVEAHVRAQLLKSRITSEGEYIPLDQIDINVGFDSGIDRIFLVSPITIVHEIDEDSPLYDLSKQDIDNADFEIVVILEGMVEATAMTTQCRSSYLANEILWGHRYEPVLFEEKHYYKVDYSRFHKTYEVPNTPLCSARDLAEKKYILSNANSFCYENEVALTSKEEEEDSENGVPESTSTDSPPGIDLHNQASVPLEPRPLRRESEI
HEK293 Tl flux = alters thallium flux in parental HEK293 cells, Kir2.1 counter-screen; shares compounds with KCNQ2 enhance; FluxOR thallium flux fluorescence; 0% = unstimulated blank wells; FluxOR signal as % of negative control (100 = no effect), % at 10 µM; 2,300 compounds, 19% hits; AID 2105;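 active = dye signal at least 3 control SD above or below untreated wells in both duplicates, raw fluorescence within 3, either direction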;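 note: percent is based on the flux ratio of peak minus minimum fluorescence over baseline F0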
CHO-K1 Tl ctr = nonspecific thallium flux increase in parental CHO-K1, confirmation, counter-screen for KCNQ2 potentiator project, cell-based, FluxOR thallium flux, duplicate. parental CHO-K1 cells, FluxOR thallium flux fluorescence; zero = vehicle mean+3SD, 100% = vehicle-minus-blank window. 1,200 compounds, 43% hits. activity increase over 3SD of controls, % at 10 µM. shares compounds with KCNQ2 enhance;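 active = signal rise of at least 3 SD above the untreated control mean, in both duplicate wells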;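 note: counter screen of KCNQ2 potentiator hits so any rise reflects channel-independent effects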
KCNQ1 sel pot = human KCNQ1 channel potentiation off-target, confirmation, selectivity assay for KCNQ2 potentiator project, cell-based, CHO, FluxOR thallium flux; shares compounds with KCNQ2 enhance; activation over 3SD threshold, % at 10 µM; CHO KCNQ1 stable, FluxOR thallium flux fluorescence; beyond 3SD, as % of vehicle-control signal; 1,200 compounds, 28% hits; AID 2283, 2010;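 active = fluorescence ratio rise of at least 3 SD of vehicle wells above their mean, in both replicate wells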
KCNQ2 pot conf = rat KCNQ2 channel potentiators, confirmation, cell-based, CHO, FluxOR thallium flux, duplicate; shares compounds with KCNQ2 enhance; CHO-KCNQ2 cells, FluxOR thallium flux fluorescence; potentiation, less the hit threshold, % at 10 µM; 1,200 compounds, 68% hits;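 active = fluorescence ratio rising 3 SD or more over the vehicle control mean in both replicates, plus primary screen hit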;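 note: peak minus minimum thallium fluorescence divided by baseline after K/Tl stimulus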
Kir2-1 sel = mouse Kir2.1 channel activation off-target, confirmation, selectivity assay for KCNQ2 potentiator project, cell-based, HEK293, FluxOR thallium flux | HEK293 Kir2.1, FluxOR thallium flux fluorescence | shares compounds with KCNQ2 enhance | 1,200 compounds, 2% hits | activity over 3SD threshold, % at 10 µM;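 active = fluorescence ratio rise of at least 3 SD above the vehicle-control mean, seen in both replicates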
KCNQ2 W236L pot = potentiators of retigabine-insensitive KCNQ2 W236L, mechanism study for KCNQ2 potentiator project, cell-based, rat KCNQ2 W236L, CHO, automated patch clamp; shares compounds with KCNQ2 enhance; automated patch clamp current; current increase over 3SD of negative controls (%), stronger effect = higher value, % at 25 µM; 940 compounds, 10% hits; AID 2558, 2010;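 active = current increase at least 3 SD of the untreated controls above them in both duplicate recordings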
Of the large screens only hits and unclear results are named; the others gave an inactive call (follow-up assays come after a bar, where shown). A selection: hits, their analogues and other compounds. The true share with any hit is near 1.6%.

CCOC(=O)c1c(CSc2ccccc2)n(C)c2cc(Br)c(O)c(CN(C)C)c12	none (no result: KCNQ2 enhance)
Clc1ccccc1N1CCN(Cc2c[nH]c3ccccc23)CC1	none (no result: KCNQ2 enhance)
CCC(C)C(=O)Nc1nnc(SCC(=O)N2C(C)CCCC2C)s1 (stereo not given)	none
COc1ccc(CCN(Cc2nc3ccccc3c(=O)[nH]2)C(=O)c2ccco2)cc1	none
O=C(NCc1ccccc1)c1ccccc1OCC(=O)N1CCCCC1	none
OC1(c2ccc(Cl)cc2)CCN(Cc2c[nH]c3ccccc23)CC1	none | Kir21 confirm 34% | HEK293 Tl flux inactive
COc1cc(/C=N/NC(=O)C(=O)NCc2ccco2)cc(Br)c1O	none
COc1cc2c(cc1NC(=O)C(C)OC(=O)c1ccc(S(=O)(=O)Nc3ccccc3Cl)cc1)oc1ccccc12 (stereo not given)	none
CCn1c(SCc2nc3ccccc3s2)nnc1-c1ccccc1	none (no result: KCNQ2 enhance)
Cn1c(=S)[nH]c2sc3c(c2c1=O)CCC(C(C)(C)C)C3 (stereo not given)	KCNQ2 enhance 18 | Kir21 confirm inactive | HEK293 Tl flux 467% | CHO-K1 Tl ctr inactive | KCNQ1 sel pot inactive | KCNQ2 pot conf 85 | Kir2-1 sel 1.4 | KCNQ2 W236L pot inactive
COC(C[C@H](O)CC(=O)[C@H](C)OCc1ccccc1)OC	none (no result: KCNQ2 enhance)
COc1cc2c(cc1OC)CN(c1ccc3ccccc3n1)CC2	none (no result: KCNQ2 enhance) | Kir21 confirm 56% | HEK293 Tl flux 132%
O=C(NC(=S)NNC(=O)c1cccs1)c1ccccc1	none (no result: KCNQ2 enhance)
COc1ccc2c(c1)Sc1ccccc1N2CCN(C)C	none (no result: KCNQ2 enhance)
COc1ccc(CC(=O)N2CCN(S(=O)(=O)c3cccs3)CC2)cc1OC	none (no result: KCNQ2 enhance)
COc1ccc(-c2cc(C(=O)NCC(c3ccccc3)N(C)C)c3ccccc3n2)cc1OC (stereo not given)	none (no result: KCNQ2 enhance)
CC1CC(C)CN(CCCNS(=O)(=O)c2ccc3c(c2)oc(=O)n3C)C1 (stereo not given)	none
CCOC(=O)c1cnc2c(OC)cccc2c1Oc1ccccc1	none (no result: KCNQ2 enhance) | Kir21 confirm 48% | HEK293 Tl flux inactive
CN1CCN(C2Cc3cc(F)ccc3Sc3ccc(Cl)cc32)CC1 (stereo not given)	none (no result: KCNQ2 enhance)
Cc1onc(-c2ccccc2)c1C(O)c1ccc(F)cc1 (stereo not given)	none
CCOc1ccc(NC(=O)CN(C)C(=O)c2cc(S(=O)(=O)N3CCCCCC3)ccc2OC)cc1OCC	none
CCOc1cc(CNCCSc2nnnn2C)cc(Br)c1OCc1ccccc1	none (no result: KCNQ2 enhance)
Oc1ccccc1CN1CCN(C(O)(c2ccccc2)c2ccccc2)CC1	none (no result: KCNQ2 enhance) | Kir21 confirm 66% | HEK293 Tl flux inactive
O=C(CS(=O)(=O)c1c[nH]c2ccccc12)N1CCc2ccccc21	none
CC(NC(=O)C1CCCC1)c1ccc(Br)cc1 (stereo not given)	KCNQ2 enhance 7.1 | Kir21 confirm inactive | HEK293 Tl flux inactive | CHO-K1 Tl ctr inactive | KCNQ1 sel pot 28 | KCNQ2 pot conf 9.0 | Kir2-1 sel inactive | KCNQ2 W236L pot inactive
Cc1c(C(=O)N2CCCC2)c(S(=O)(=O)NCCc2ccccc2)c(C)n1C	none
O=C(O)c1ccccc1NC(c1ccccc1)c1ccc(Cl)cc1 (stereo not given)	KCNQ2 enhance 5.9 | Kir21 confirm inactive | HEK293 Tl flux inactive | CHO-K1 Tl ctr inactive | KCNQ1 sel pot 16 | KCNQ2 pot conf inactive | Kir2-1 sel inactive
Cc1ccc(C)c(OCc2cc(C(=O)N3C[C@@H](C)O[C@@H](C)C3)no2)c1	none
CN(Cc1ccn[nH]1)C(=O)C1CCC(=O)N(Cc2cccc(C(F)(F)F)c2)C1 (stereo not given)	none (no result: KCNQ2 enhance)
Nc1ccc(-c2cnc[nH]2)cc1[N+](=O)[O-]	none
CCn1c(=S)[nH]c2sc3c(c2c1=O)CCCC3	KCNQ2 enhance 15.7 | Kir21 confirm inactive | HEK293 Tl flux 393.0% | CHO-K1 Tl ctr 40.5 | KCNQ1 sel pot inactive | KCNQ2 pot conf 59.6 | Kir2-1 sel inactive | KCNQ2 W236L pot inactive
O=C(CCN1CCCC1)c1cccs1	none (no result: KCNQ2 enhance)
COC(=O)c1c2c(nc3ccccc13)CCC2	none
CN(Cc1ccccc1)C(=O)C1CCN(S(=O)(=O)c2ccc3nc4c(c(C(=O)O)c3c2)CCCC4)CC1	none
CC(=O)Oc1ccc(C2=NN(c3ccccc3)C(c3ccccc3)C2)cc1 (stereo not given)	none (no result: KCNQ2 enhance)
CC(=O)N1CCN(c2ccccc2NC(=O)COc2ccccc2C)CC1	none (no result: KCNQ2 enhance)
CCOC(=O)c1cnc2ccc(C(=O)OC)cc2c1NCCc1ccc(OC)c(OC)c1	none (no result: KCNQ2 enhance)
O=[N+]([O-])c1cccc(S(=O)(=O)Nc2nc3ccccc3nc2Nc2cccc(S(=O)(=O)N3CCCCC3)c2)c1	KCNQ2 enhance 8.2 | Kir21 confirm inactive | HEK293 Tl flux inactive | CHO-K1 Tl ctr inactive | KCNQ1 sel pot 17 | KCNQ2 pot conf inactive | Kir2-1 sel inactive
Brc1ccc(CNCc2cccs2)cc1	none (no result: KCNQ2 enhance)
CCCN(CC(=O)Nc1ccccc1C)C(=O)c1ccc(=O)n(Cc2ccccc2)n1	none
Cc1cccc(CS(=O)(=O)c2ncc(Cl)c(C(=O)Nc3nnc(C(C)C)s3)n2)c1	KCNQ2 enhance 13 | CHO-K1 Tl ctr inactive | KCNQ1 sel pot inactive | KCNQ2 pot conf 99 | Kir2-1 sel inactive | KCNQ2 W236L pot 49%
N=c1c2c(-c3ccccc3)c(-c3ccccc3)n(Cc3ccccc3)c2ncn1CCCn1ccnc1	none (no result: KCNQ2 enhance) | Kir21 confirm inactive | HEK293 Tl flux inactive
O=C(NNc1ncc(C(F)(F)F)cc1Cl)c1ccc(Cl)c(Cl)c1	KCNQ2 enhance 12 | Kir21 confirm inactive | HEK293 Tl flux inactive | CHO-K1 Tl ctr inactive | KCNQ1 sel pot inactive | KCNQ2 pot conf 1.2 | Kir2-1 sel inactive | KCNQ2 W236L pot 6.1%
COc1ccc(CN2C(=O)CSC2c2ccccn2)cc1 (stereo not given)	none
S=C(NCC1CCCO1)N1CCN(c2nc(-c3ccc(Cl)cc3)cs2)CC1 (stereo not given)	none (no result: KCNQ2 enhance) | Kir21 confirm inactive | HEK293 Tl flux inactive
Cc1occc1C(=O)Nc1ccc2ccccc2c1	KCNQ2 enhance 13 | Kir21 confirm inactive | HEK293 Tl flux inactive | CHO-K1 Tl ctr 105 | KCNQ1 sel pot inactive | KCNQ2 pot conf 60 | Kir2-1 sel inactive | KCNQ2 W236L pot inactive
CCc1ccc(NS(=O)(=O)c2ccc3c(c2)CCN3C(=O)CCC(=O)O)cc1	none (no result: KCNQ2 enhance)
COc1ccc2nc(NNC(=O)c3cc(=O)c4ccccc4o3)sc2c1	KCNQ2 enhance 13.1 | Kir21 confirm inactive | HEK293 Tl flux inactive | CHO-K1 Tl ctr inactive | KCNQ1 sel pot inactive | KCNQ2 pot conf inactive | Kir2-1 sel inactive
